# Compound activity (PubChem BioAssay)
# Dicer processing – blocks human Dicer maturation of pre-miR-21; Q9UPY3; cat-ELCCA pre-miR-21 Dicer processing, chemiluminescence; active compounds read high; z-score at 25 µM; actives 6% (n = 47,000); AID 1347074; in the data active = z-score above about 3, passing the limit was not always enough;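 note: higher signal means more uncleaved substrate so more Dicer inhibition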
# Target sequence (Q9UPY3 whole entry, looked up): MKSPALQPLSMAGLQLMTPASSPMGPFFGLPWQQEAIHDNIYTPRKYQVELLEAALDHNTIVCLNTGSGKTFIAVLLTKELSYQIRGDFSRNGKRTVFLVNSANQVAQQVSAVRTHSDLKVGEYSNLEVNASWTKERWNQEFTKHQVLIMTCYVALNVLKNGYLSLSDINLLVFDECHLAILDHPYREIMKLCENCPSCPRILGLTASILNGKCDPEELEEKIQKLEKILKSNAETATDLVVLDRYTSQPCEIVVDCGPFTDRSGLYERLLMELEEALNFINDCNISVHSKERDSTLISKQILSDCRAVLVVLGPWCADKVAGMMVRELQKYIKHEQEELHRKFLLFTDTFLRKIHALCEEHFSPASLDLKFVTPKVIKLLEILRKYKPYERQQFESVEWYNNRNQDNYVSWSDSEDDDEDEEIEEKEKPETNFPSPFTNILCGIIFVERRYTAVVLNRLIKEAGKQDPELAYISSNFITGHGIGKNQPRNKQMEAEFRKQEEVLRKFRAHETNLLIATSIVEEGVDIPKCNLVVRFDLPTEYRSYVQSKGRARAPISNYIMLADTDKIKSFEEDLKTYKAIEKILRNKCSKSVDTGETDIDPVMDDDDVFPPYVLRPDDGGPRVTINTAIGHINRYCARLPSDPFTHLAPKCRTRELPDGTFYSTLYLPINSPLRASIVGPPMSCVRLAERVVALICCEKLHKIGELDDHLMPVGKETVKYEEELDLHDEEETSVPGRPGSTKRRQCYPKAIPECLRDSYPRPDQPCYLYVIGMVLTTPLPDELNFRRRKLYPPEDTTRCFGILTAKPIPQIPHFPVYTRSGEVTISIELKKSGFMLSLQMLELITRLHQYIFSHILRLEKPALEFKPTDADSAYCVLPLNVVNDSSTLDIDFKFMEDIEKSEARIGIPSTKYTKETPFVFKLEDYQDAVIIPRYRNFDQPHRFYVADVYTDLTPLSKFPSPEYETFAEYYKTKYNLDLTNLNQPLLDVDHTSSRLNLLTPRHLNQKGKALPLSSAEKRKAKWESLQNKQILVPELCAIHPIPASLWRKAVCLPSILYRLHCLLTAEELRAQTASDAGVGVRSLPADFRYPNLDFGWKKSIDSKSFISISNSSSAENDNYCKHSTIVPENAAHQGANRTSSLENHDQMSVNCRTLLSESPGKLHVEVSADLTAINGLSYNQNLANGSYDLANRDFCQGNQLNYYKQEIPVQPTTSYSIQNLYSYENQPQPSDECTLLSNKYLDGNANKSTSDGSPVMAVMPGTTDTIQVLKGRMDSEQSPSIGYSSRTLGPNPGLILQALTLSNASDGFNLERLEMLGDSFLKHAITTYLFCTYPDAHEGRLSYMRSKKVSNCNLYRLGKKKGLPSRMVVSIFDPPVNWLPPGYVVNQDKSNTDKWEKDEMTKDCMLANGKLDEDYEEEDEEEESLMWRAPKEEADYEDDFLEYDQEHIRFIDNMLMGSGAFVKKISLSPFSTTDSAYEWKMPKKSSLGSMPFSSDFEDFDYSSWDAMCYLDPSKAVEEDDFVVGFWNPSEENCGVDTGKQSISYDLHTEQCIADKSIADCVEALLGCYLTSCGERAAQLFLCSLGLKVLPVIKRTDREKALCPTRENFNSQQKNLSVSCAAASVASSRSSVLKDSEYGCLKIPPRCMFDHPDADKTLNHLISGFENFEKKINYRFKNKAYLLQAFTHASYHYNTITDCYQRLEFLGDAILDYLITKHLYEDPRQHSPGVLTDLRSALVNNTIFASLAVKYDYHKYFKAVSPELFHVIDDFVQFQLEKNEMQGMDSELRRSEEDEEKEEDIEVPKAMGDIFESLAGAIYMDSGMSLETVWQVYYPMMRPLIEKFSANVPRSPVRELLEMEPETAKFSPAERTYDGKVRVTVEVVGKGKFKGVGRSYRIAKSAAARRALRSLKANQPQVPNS
# A number is an active result; – = inactive. This excerpt belongs to a sample that is enriched for hits.
SMILES,Dicer processing
O=C(O)CCCC(=O)Nc1nc2ccccc2s1,–
Cc1ccc2c(C)nc(Nc3ncc4c(n3)CC(c3ccc(F)cc3)CC4=O)nc2c1 (configuration not stated),–
CCSCCOC(=O)C1=C(C)NC2=C(C(=O)CCC2)C1c1ccc(-c2ccccc2)cc1 (configuration not stated),–
NC(=O)C1CCN(C(=O)CN(CC(=O)N2CCC(C(N)=O)CC2)Cc2ccco2)CC1,–
COc1ccc(-c2cc(-c3cc(OC)ccc3O)[nH]n2)cc1,8.07
CC(C)(C)c1[nH]nc2c1C(c1ccc(Cl)cc1)C(C#N)=C(N)O2 (configuration not stated),–
CCOC(=O)c1ccc2nc(C(F)(F)F)cc(N3CC(C)CC(C)C3)c2c1 (configuration not stated),–
Cn1c(=O)c2c(nc(SCc3cc4c(cc3Cl)OCO4)n2C)n(C)c1=O,–
Cn1c(=O)c2c(nc(N/N=C/c3ccccn3)n2C)n(C)c1=O,–
COc1cc(C(=O)Oc2c(Cl)cc(Cl)cc2C=Nc2ccc([N+](=O)[O-])cc2C#N)cc(OC)c1OC,–
CN(NC1OC(=O)c2ccccc21)c1ccc([N+](=O)[O-])cn1 (configuration not stated),–
O=c1[nH]c(=S)[nH]c(O)c1/C=C/N=Nc1ccccc1,–
CCC(=O)N1c2c(C)cc(C)cc2C(=C2SC(C(=O)OC)=C(C(=O)OC)S2)C(=S)C1(C)C,–
CSc1sc(C(=O)NC(=O)Nc2ccc(Cl)cc2)c2c1-c1oncc1CC2,–
CSc1ccc(C2c3c(oc4ccc(C)cc4c3=O)C(=O)N2c2ccccn2)cc1 (configuration not stated),–
CCOc1ccc(C(Nc2ccccn2)c2ccc3ccc(C)nc3c2O)cc1 (configuration not stated),–
CN(C)c1ccc(C2Nc3cccc4cccc(c34)N2)cc1,–
Cc1cccc(C(c2c[nH]c3ccccc23)c2c[nH]c3ccccc23)c1O,–
CCOC(=O)C(Cc1ccccc1)NC(=O)Nc1ccccc1 (configuration not stated),–
COc1ccc(-c2nc(CN3C(=O)c4ccccc4S3(=O)=O)no2)cc1,–
O=C1OC(C(=O)Nc2cccc(Cl)c2)Cc2ccccc21 (configuration not stated),–
COc1cc(NC(=O)c2sc3ccccc3c2Cl)c(OC)cc1Cl,–
CC1CCN(C(=O)Cn2nnc3sc4c(c3c2=O)CCC(C)C4)CC1 (configuration not stated),3
COc1ccc(-c2noc(COc3ccc(C)cc3C)n2)cc1,–
CC(=O)N1N=C(c2cc(C)ccc2[N+](=O)[O-])OC1c1ccc(N(C)C)cc1 (configuration not stated),–
SMILES,Dicer processing
CCOCCOC(=O)C1=C(C)NC2=C(C(=O)CCC2)C1c1ccc(C)cc1 (configuration not stated),–
O=C(CSc1nnnn1-c1ccccc1)Nc1nsc(-c2ccc(Cl)cc2)n1,–
Cc1ccccc1S(=O)(=O)Nc1ccc2oc3c(c2c1)CCCC3,3.9
O=C1CC(NCCc2ccc(Cl)cc2)C(=O)N1c1ccc(Br)cc1 (configuration not stated),4.6
COc1cc2c(cc1OC)C(C)N(C(=O)Nc1ccc(OC)c(OC3CCCC3)c1)CC2 (configuration not stated),–
N#Cc1cn(-c2ccccc2Cl)nc1N,–
N#CC1=C(N)Oc2c(sc3ccccc23)C1c1cccs1 (configuration not stated),–
CC(C)Oc1ccccc1C1Nc2ccccc2NC2=C1C(=O)CC(c1ccccc1)C2 (configuration not stated),5.7
COC(=O)/C(C#N)=C/c1ccc(OC)c(OC)c1Cl,–
FC(F)(F)c1cc(Cl)c2nsnc2c1,4.5
Cc1ccc2oc3c(c(=O)c2c1)C(c1cccc(O)c1)N(c1ccccn1)C3=O (configuration not stated),–
COc1ccc(Nc2nc(N)nc(CN3CCCCC3)n2)cc1,–
C=CCNc1nc(C2(C)CC3(CC(COCC(C)C)OC3=O)C(=O)O2)cs1 (configuration not stated),3.1
COC(=O)c1c(NC2=NS(=O)(=O)c3ccccc32)sc2c1CCCC2,–
COc1cccc2c1OC(c1ccc(F)cc1)C([N+](=O)[O-])=C2 (configuration not stated),3.86
Cc1ccc(NCN2C(=O)c3ccccc3C2=O)c(C)c1,–
CCCCCSc1nncc(=O)[nH]1,4.2
COc1cccc(NC(=S)NC2CCCCCCCCCCC2)c1,–
NS(=O)(=O)c1ccc(NC(=O)CCCC(=O)O)cc1,–
N#Cc1ccc(CNC(=S)Nc2cc(Cl)ccc2Cl)cc1,–
CCSCCOC(=O)C1=C(C)NC2=C(C(=O)CCC2)C1c1ccc(CC)cc1 (configuration not stated),–
O=C(CC(SCc1ccco1)c1cccs1)c1ccc(Cl)cc1 (configuration not stated),–
COc1cc(Br)c(C[N+]2(CCOCCC3CC[C@H]4C[C@@H]3C4(C)C)CCOCC2)cc1OC (some centres not stated),–
COc1cccc(C2N3CC4(C)CN2CC(C)(C3)C4)c1O (configuration not stated),–
O=C(O)c1ccc(S(=O)(=O)Nc2ccc3oc4c(c3c2)C(=O)CCC4)cc1,–
SMILES,Dicer processing
Cc1ccc(-n2[nH]c(C)c(C=Nc3ccc(Cl)cc3)c2=O)cc1,–
COc1ccc(-c2nc3n(n2)C(c2ccc(OC)c(OC)c2)C2=C(CCCC2=O)N3)cc1OC (configuration not stated),–
COc1ccc(NC(=O)CCC(=O)O)cc1OC,3.7
OCCCc1nc2n(n1)C(c1ccc(Cl)cc1)C=C(c1ccccc1)N2 (configuration not stated),–
c1ccc(-c2nnc(-c3ccccc3)o2)cc1,–
CSc1nnc(-c2ccc(S(=O)(=O)N3CCOCC3)s2)n1C,–
Nc1ccc(Cl)cc1C(=O)NCc1cccs1,21
Cc1nc(N2CCN(c3ccccn3)CC2)nc2c1C(=O)CC(c1ccccc1F)C2 (configuration not stated),–
CCCCCCC(=O)Oc1ccc(N2C(=O)CCC2=O)cc1,–
CCOC(=O)C(=C/C=C(/c1ccccc1)N(C)C)C(=O)OCC,–
OCC#CCSc1nnc(-c2ccc(Cl)cc2)o1,–
C=CCn1c(NCc2ccc(N(CC)CC)cc2)nc2ccccc21,–
COc1ccc(N2C(=O)C3ON(c4ccccc4)C(c4ccccc4O)C3(C)C2=O)cc1 (configuration not stated),4
Cc1ccc2c(c1)c1c(n2CC(O)CNCc2ccccc2)C(=O)CCC1 (configuration not stated),–
Cc1cc(C(=O)Nc2ccccc2)oc(=O)c1,–
CS/C(=N\S(=O)(=O)c1ccccc1)N1CCCCC1,–
Cc1oc2ccc(NS(=O)(=O)c3ccc(F)cc3)cc2c1C(=O)O,–
COc1ccc(-c2nnn(CC(=O)O)n2)cc1,–
Cc1cc(C)c2c(N)c(C(=O)NNC(=S)NCc3ccccc3)sc2n1,3.05
CCCCCc1c(O)nc(SCCN(C)C)[nH]c1=O,–
Cc1csc2c(=O)n(CCN3CCSCC3)c(=O)[nH]c12,5.9
Nc1ccc(CC2C(=O)Nc3ccccc32)cc1 (configuration not stated),–
O=c1oc2c(-c3ccccc3F)cc(O)cc2s1,–
COc1ccc(-c2cn3cccc(C)c3n2)cc1,–
CC(C)Cc1ccc(C2=CC(c3ccc(C#N)cc3)C(C(N)=O)C(=O)N2)cc1 (configuration not stated),–
CC(C)(C)OC(=O)N[C@@H](CCC(=O)OCc1ccccc1)C(N)=O,–
COc1ccc(C2Oc3c(OC)cccc3C3CC(c4cc(OC)ccc4O)=NN32)cc1 (configuration not stated),–
CSC(=S)N(C)NC(=O)Nc1c(-c2c(Cl)cccc2Cl)noc1C,–
Cc1nc2ccccc2n1CC(O)COc1ccc(Cl)cc1 (configuration not stated),–
Nc1cccc(-c2nc3cc(Cl)ccc3o2)c1,4.5
